Target: CaNbp2
Assay: SPOT peptide array binding signal intensity (averaged, normalized) (arbitrary units (background-subtracted, floor 0; scale differs between SH3 domains)); higher = stronger binding of the SH3 domain to the peptide
Outline: (§1)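 GST-SH3 fusions from four yeast species, purified on glutathione Sepharose, were incubated at 10 μg/ml overnight at 4°C on membranes of synthetic 15-mer peptides in which cysteines were replaced with serines. Binding signal is the normalized, background-subtracted spot intensity averaged over replicates, in domain-specific arbitrary units.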

Binder	SPOT peptide array binding signal intensity
ALRRRLPVTRSKINW	712

Target: CaRvs167
Assay: as above
Outline: as §1

Binder	SPOT peptide array binding signal intensity
ALRRRLPVTRSKINW	48.5

Target: CaRvs167-3
Assay: as above
Outline: as §1

Binder	SPOT peptide array binding signal intensity
ALRRRLPVTRSKINW	197

Target: CaSho1
Assay: as above
Outline: as §1

Binder	SPOT peptide array binding signal intensity
ALRRRLPVTRSKINW	1180

Target: CaSla1-D1-D2
Assay: as above
Outline: as §1

Binder	SPOT peptide array binding signal intensity
ALRRRLPVTRSKINW	491

Target: CaSla1-D3
Assay: as above
Outline: as §1

Binder	SPOT peptide array binding signal intensity
ALRRRLPVTRSKINW	11.5

Target: ScAbp1
Assay: as above
Outline: as §1

Binder	SPOT peptide array binding signal intensity
ALRRRLPVTRSKINW	59

Target: ScBbc1
Assay: as above
Outline: as §1

Binder	SPOT peptide array binding signal intensity
ALRRRLPVTRSKINW	45.5

Target: ScBem1-D1
Assay: as above
Outline: as §1

Binder	SPOT peptide array binding signal intensity
ALRRRLPVTRSKINW	20

Target: ScBzz1-D1
Assay: as above
Outline: as §1

Binder	SPOT peptide array binding signal intensity
ALRRRLPVTRSKINW	23

Target: ScBzz1-D2
Assay: as above
Outline: as §1

Binder	SPOT peptide array binding signal intensity
ALRRRLPVTRSKINW	27

Target: ScCyk3
Assay: as above
Outline: as §1

Binder	SPOT peptide array binding signal intensity
ALRRRLPVTRSKINW	160

Target: ScFus1
Assay: as above
Outline: as §1

Binder	SPOT peptide array binding signal intensity
ALRRRLPVTRSKINW	784

Target: ScHof1
Assay: as above
Outline: as §1

Binder	SPOT peptide array binding signal intensity
ALRRRLPVTRSKINW	2.5

Target: ScHse1
Assay: as above
Outline: as §1

Binder	SPOT peptide array binding signal intensity
ALRRRLPVTRSKINW	1800

Target: ScLsb1
Assay: as above
Outline: as §1

Binder	SPOT peptide array binding signal intensity
ALRRRLPVTRSKINW	26.8

Target: ScLsb2
Assay: as above
Outline: as §1

Binder	SPOT peptide array binding signal intensity
ALRRRLPVTRSKINW	15.5

Target: ScLsb3
Assay: as above
Outline: as §1

Binder	SPOT peptide array binding signal intensity
ALRRRLPVTRSKINW	658

Target: ScLsb4
Assay: as above
Outline: as §1

Binder	SPOT peptide array binding signal intensity
ALRRRLPVTRSKINW	25

Target: ScMyo3
Assay: as above
Outline: as §1

Binder	SPOT peptide array binding signal intensity
ALRRRLPVTRSKINW	3.5

Target: ScMyo5
Assay: as above
Outline: as §1

Binder	SPOT peptide array binding signal intensity
ALRRRLPVTRSKINW	3.5

Target: ScNbp2
Assay: as above
Outline: as §1

Binder	SPOT peptide array binding signal intensity
ALRRRLPVTRSKINW	616

Target: ScPex13
Assay: as above
Outline: as §1

Binder	SPOT peptide array binding signal intensity
ALRRRLPVTRSKINW	2.25

Target: ScRvs167
Assay: as above
Outline: as §1

Binder	SPOT peptide array binding signal intensity
ALRRRLPVTRSKINW	155

Target: ScSho1
Assay: as above
Outline: as §1

Binder	SPOT peptide array binding signal intensity
ALRRRLPVTRSKINW	1460

Target: ScSla1-D1-D2
Assay: as above
Outline: as §1

Binder	SPOT peptide array binding signal intensity
ALRRRLPVTRSKINW	713

Target: ScSla1-D3
Assay: as above
Outline: as §1

Binder	SPOT peptide array binding signal intensity
ALRRRLPVTRSKINW	23

Target: SpAbp1-D1
Assay: as above
Outline: as §1

Binder	SPOT peptide array binding signal intensity
ALRRRLPVTRSKINW	794

Target: SpBbc1
Assay: as above
Outline: as §1

Binder	SPOT peptide array binding signal intensity
ALRRRLPVTRSKINW	10

Target: SpBzz1-D1
Assay: as above
Outline: as §1

Binder	SPOT peptide array binding signal intensity
ALRRRLPVTRSKINW	381

Target: SpBzz1-D2
Assay: as above
Outline: as §1

Binder	SPOT peptide array binding signal intensity
ALRRRLPVTRSKINW	0.5

Target: SpCyk3
Assay: as above
Outline: as §1

Binder	SPOT peptide array binding signal intensity
ALRRRLPVTRSKINW	69.5

Target: SpHof1
Assay: as above
Outline: as §1

Binder	SPOT peptide array binding signal intensity
ALRRRLPVTRSKINW	357

Target: SpHof1-2
Assay: as above
Outline: as §1

Binder	SPOT peptide array binding signal intensity
ALRRRLPVTRSKINW	80.8

Target: SpHof1-3
Assay: as above
Outline: as §1

Binder	SPOT peptide array binding signal intensity
ALRRRLPVTRSKINW	790

Target: SpHse1
Assay: as above
Outline: as §1

Binder	SPOT peptide array binding signal intensity
ALRRRLPVTRSKINW	766

Target: SpLsb1
Assay: as above
Outline: as §1

Binder	SPOT peptide array binding signal intensity
ALRRRLPVTRSKINW	16.2

Target: SpLsb4
Assay: as above
Outline: as §1

Binder	SPOT peptide array binding signal intensity
ALRRRLPVTRSKINW	553

Target: SpMyo1
Assay: as above
Outline: as §1

Binder	SPOT peptide array binding signal intensity
ALRRRLPVTRSKINW	10.2

Target: SpNbp2
Assay: as above
Outline: as §1

Binder	SPOT peptide array binding signal intensity
ALRRRLPVTRSKINW	716

Target: SpPex13
Assay: as above
Outline: as §1

Binder	SPOT peptide array binding signal intensity
ALRRRLPVTRSKINW	23

Target: SpRvs167
Assay: as above
Outline: as §1

Binder	SPOT peptide array binding signal intensity
ALRRRLPVTRSKINW	72.5

Target: SpSla1-D1-D2
Assay: as above
Outline: as §1

Binder	SPOT peptide array binding signal intensity
ALRRRLPVTRSKINW	≤ 0

Target: SpSla1-D3
Assay: as above
Outline: as §1

Binder	SPOT peptide array binding signal intensity
ALRRRLPVTRSKINW	41.5
